# Assay results reported in paper PMC7862700, “An all-to-all approach to the identification of sequence-specific readers for epigenetic DNA modifications on cytosine”.
# How the values were obtained:
# Assay in all cases: DAPPL (digital affinity profiling via proximity ligation, sequencing); 10 mM Tris-HCl pH 7.5, 50 mM NaCl, 1 mM DTT, 4% glycerol, room temperature, 30 min; GST-TFs on glutathione beads, 16-mer random dsDNA library, 0.1% formaldehyde crosslink after washing; high values mean tight binding
# FEV = target: T1, FEV (Homo sapiens, UniProt Q99581 1-238); settings: protein: recombinant; tags: N-terminal GST; dsDNA, one strand shown
# T1 sequence: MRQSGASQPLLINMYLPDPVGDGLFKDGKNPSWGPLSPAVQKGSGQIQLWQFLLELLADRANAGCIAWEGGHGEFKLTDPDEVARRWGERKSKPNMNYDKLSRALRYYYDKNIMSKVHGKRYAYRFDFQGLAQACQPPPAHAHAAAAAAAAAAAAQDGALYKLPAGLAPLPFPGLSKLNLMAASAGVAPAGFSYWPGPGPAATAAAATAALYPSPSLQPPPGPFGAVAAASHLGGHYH
# Procedure, shortened: (§1)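 Binding signal is each hexamer's read frequency for a factor divided by its frequency in the tag-only sample. The factors were GST-fused human transcription factors from yeast, captured on glutathione beads, DNA-barcoded and pooled with that sample. Pools were incubated with 200 nmole of a random double-stranded 16-mer DNA library in Tris/NaCl/DTT/glycerol buffer at room temperature for 30 min, then washed, crosslinked with 0.1% formaldehyde, proximity-ligated with BsaI/T4 ligase (1 h, 37 °C), PCR-amplified and sequenced on an Illumina NextSeq500.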
# ETV5 = ETV5 (Homo sapiens, UniProt P41161 1-510); settings: protein: recombinant; tags: N-terminal GST; dsDNA, one strand shown
# Procedure, shortened: as §1
# HSF1 = HSF1 (Homo sapiens, UniProt Q00613 1-529); settings: protein: recombinant; tags: N-terminal GST; chain copies: 3; dsDNA, one strand shown
# Procedure, shortened: as §1
# SPIC = target: T2, SPIC (Homo sapiens, UniProt Q8N5J4 1-248); settings: protein: recombinant; tags: N-terminal GST; dsDNA, one strand shown
# T2 sequence: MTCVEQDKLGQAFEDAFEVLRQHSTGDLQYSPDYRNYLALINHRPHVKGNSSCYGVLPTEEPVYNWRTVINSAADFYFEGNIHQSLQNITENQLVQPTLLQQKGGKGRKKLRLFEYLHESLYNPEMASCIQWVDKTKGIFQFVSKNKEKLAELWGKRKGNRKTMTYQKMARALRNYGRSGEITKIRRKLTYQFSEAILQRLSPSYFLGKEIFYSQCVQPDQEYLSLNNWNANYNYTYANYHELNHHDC
# Procedure, shortened: as §1
# ELF4 = ELF4 (Homo sapiens, UniProt Q99607 1-663); settings: protein: recombinant; tags: N-terminal GST; dsDNA, one strand shown
# Procedure, shortened: as §1
# ELK4 = target: T3, ELK4 (Homo sapiens, UniProt P28324-2 1-405); settings: protein: recombinant; tags: N-terminal GST; dsDNA, one strand shown
# T3 sequence: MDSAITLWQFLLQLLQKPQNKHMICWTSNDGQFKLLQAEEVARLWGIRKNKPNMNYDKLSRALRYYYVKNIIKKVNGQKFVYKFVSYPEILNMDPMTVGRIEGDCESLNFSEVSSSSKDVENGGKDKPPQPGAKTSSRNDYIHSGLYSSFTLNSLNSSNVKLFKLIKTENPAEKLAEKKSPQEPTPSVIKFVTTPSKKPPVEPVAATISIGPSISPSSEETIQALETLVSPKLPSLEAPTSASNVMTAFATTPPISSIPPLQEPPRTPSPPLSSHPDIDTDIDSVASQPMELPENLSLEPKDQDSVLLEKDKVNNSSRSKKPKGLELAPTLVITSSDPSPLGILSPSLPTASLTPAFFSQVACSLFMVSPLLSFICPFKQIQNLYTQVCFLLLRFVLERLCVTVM
# Procedure, shortened: as §1
# ETV2 = target: T4, ETV2 (Homo sapiens, UniProt O00321 1-342); settings: protein: recombinant; tags: N-terminal GST; dsDNA, one strand shown
# T4 sequence: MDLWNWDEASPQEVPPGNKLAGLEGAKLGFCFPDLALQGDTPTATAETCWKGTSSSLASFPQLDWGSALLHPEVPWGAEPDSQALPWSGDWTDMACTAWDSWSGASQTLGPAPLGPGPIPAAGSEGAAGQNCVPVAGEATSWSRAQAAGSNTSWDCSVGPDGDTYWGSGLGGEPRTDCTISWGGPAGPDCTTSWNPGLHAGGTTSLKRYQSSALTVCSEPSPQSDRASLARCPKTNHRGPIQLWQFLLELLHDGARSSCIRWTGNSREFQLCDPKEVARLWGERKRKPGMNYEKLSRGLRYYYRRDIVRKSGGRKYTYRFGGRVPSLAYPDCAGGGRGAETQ
# Procedure, shortened: as §1
# ELF3 = target: T5, ELF3 (Homo sapiens, UniProt P78545 1-371); settings: protein: recombinant; tags: N-terminal GST; dsDNA, one strand shown
# T5 sequence: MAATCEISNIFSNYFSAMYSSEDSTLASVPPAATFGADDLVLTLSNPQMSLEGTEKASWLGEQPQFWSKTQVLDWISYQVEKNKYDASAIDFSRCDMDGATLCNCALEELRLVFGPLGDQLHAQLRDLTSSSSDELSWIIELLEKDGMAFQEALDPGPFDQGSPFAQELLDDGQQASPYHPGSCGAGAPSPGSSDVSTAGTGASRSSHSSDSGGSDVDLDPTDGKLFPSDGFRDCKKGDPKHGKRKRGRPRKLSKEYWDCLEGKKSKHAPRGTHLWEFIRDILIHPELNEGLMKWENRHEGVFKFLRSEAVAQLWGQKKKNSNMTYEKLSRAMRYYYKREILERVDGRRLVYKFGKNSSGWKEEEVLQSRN
# Procedure, shortened: as §1
# CRX = CRX (Homo sapiens, UniProt O43186 1-299); settings: protein: recombinant; tags: N-terminal GST; dsDNA, one strand shown
# Procedure, shortened: as §1
# ETV1 = ETV1 (Homo sapiens, UniProt P50549 1-477); settings: protein: recombinant; tags: N-terminal GST; dsDNA, one strand shown
# Procedure, shortened: as §1
# ERF = target: T6, ERF (Homo sapiens, UniProt P50548 1-548); settings: protein: recombinant; tags: N-terminal GST; dsDNA, one strand shown
# T6 sequence: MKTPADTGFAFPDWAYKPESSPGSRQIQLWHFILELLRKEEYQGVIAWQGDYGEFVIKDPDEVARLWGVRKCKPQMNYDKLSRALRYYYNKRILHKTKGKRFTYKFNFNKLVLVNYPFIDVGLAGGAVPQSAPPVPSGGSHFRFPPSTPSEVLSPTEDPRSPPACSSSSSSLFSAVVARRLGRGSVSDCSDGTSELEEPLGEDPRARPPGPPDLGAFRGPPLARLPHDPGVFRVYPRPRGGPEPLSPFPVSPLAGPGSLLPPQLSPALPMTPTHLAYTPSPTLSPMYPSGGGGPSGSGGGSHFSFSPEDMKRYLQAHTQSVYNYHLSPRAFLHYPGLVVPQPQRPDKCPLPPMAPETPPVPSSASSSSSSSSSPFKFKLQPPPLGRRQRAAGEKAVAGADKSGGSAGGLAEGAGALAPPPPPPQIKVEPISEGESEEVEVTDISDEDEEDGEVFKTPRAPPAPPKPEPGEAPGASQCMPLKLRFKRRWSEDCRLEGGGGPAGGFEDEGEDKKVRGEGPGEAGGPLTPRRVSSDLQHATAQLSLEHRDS
# Procedure, shortened: as §1
# ETV3L = target: T7, ETV3L (Homo sapiens, UniProt Q6ZN32 1-361); settings: protein: recombinant; tags: N-terminal GST; dsDNA, one strand shown
# T7 sequence: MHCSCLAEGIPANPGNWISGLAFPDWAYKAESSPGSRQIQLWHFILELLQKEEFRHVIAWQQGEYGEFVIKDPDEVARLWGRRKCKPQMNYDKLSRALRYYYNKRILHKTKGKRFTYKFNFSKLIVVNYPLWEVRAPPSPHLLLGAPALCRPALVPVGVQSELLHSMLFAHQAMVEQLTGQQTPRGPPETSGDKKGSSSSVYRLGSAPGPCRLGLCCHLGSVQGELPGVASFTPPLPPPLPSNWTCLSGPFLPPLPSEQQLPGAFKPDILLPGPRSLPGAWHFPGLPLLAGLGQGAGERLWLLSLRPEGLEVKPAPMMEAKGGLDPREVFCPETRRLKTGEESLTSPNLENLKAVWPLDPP
# Procedure, shortened: as §1
# ETS2 = target: T8, ETS2 (Homo sapiens, UniProt P15036 1-469); settings: protein: recombinant; tags: N-terminal GST; dsDNA, one strand shown
# T8 sequence: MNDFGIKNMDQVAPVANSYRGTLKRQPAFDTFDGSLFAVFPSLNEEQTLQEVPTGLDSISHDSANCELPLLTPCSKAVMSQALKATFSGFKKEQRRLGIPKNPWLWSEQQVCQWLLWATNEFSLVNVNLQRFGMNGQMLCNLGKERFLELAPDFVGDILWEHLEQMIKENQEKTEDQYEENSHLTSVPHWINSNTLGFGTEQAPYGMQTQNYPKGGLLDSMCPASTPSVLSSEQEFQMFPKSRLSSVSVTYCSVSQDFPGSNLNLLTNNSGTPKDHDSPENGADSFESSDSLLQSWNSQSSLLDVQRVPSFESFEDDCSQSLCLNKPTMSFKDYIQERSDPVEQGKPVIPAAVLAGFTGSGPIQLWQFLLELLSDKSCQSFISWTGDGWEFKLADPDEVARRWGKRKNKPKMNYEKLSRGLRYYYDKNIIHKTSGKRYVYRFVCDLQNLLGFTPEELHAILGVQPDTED
# Procedure, shortened: as §1
# SPDEF = target: T9, SPDEF (Homo sapiens, UniProt O95238 1-335); settings: protein: recombinant; tags: N-terminal GST; dsDNA, one strand shown
# T9 sequence: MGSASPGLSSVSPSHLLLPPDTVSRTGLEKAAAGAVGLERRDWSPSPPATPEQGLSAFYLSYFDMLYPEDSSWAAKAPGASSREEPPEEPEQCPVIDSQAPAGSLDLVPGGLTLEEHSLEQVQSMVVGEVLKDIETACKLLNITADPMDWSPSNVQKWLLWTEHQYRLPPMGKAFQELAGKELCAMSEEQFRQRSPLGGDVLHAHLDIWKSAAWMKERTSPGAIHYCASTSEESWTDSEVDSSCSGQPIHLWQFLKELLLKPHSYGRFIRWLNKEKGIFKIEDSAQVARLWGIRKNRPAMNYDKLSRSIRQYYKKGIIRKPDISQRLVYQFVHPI
# Procedure, shortened: as §1
# ETV7 = target: T10, ETV7 (Homo sapiens, UniProt Q9Y603 1-341); settings: protein: recombinant; tags: N-terminal GST; dsDNA, one strand shown
# T10 sequence: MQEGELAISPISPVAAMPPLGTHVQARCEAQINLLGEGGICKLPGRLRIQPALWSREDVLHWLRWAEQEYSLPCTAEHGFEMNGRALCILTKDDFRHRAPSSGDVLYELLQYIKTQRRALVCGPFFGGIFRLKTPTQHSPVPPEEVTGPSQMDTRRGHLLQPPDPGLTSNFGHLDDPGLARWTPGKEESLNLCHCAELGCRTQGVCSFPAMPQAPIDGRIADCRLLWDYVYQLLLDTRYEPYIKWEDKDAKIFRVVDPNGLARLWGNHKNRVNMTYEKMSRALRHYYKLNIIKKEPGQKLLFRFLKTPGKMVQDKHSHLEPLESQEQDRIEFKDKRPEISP
# Procedure, shortened: as §1
# ELF5 = target: T11, ELF5 (Homo sapiens, UniProt Q9UKW6-2 1-255); settings: protein: recombinant; tags: N-terminal GST; dsDNA, one strand shown
# T11 sequence: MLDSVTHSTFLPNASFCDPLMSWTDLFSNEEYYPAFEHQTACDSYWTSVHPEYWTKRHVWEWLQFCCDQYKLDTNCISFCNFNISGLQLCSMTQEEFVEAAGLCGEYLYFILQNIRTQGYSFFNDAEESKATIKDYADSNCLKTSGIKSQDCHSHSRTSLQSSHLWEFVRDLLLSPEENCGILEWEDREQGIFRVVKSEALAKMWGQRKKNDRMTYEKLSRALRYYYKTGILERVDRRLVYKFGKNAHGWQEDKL
# Procedure, shortened: as §1
# ETV3 = target: T12, ETV3 (Homo sapiens, UniProt P41162-2 1-143); settings: protein: recombinant; tags: N-terminal GST; dsDNA, one strand shown
# T12 sequence: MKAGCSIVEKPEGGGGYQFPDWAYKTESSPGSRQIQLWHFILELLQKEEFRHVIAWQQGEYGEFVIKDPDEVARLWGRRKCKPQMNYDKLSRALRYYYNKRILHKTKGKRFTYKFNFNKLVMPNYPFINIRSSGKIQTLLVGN
# Procedure, shortened: as §1
# ETV6 = ETV6 (Homo sapiens, UniProt P41212 1-452); settings: protein: recombinant; tags: N-terminal GST; dsDNA, one strand shown
# Procedure, shortened: as §1
# Sequence of HSF1 (Q00613 whole entry): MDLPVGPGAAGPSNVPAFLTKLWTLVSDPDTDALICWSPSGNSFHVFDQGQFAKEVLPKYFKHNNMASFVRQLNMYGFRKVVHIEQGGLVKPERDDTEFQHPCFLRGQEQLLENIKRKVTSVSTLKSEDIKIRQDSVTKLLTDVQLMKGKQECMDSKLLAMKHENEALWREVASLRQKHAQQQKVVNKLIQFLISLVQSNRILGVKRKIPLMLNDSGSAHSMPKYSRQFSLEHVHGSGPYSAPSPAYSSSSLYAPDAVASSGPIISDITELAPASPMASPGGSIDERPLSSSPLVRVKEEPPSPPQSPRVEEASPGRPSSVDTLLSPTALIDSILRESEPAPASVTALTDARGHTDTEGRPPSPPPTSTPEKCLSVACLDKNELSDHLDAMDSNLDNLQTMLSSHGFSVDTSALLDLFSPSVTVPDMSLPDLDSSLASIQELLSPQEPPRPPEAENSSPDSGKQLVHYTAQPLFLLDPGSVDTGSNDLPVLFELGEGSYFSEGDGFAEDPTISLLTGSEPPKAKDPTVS
# Sequence of ETV1 (P50549 whole entry): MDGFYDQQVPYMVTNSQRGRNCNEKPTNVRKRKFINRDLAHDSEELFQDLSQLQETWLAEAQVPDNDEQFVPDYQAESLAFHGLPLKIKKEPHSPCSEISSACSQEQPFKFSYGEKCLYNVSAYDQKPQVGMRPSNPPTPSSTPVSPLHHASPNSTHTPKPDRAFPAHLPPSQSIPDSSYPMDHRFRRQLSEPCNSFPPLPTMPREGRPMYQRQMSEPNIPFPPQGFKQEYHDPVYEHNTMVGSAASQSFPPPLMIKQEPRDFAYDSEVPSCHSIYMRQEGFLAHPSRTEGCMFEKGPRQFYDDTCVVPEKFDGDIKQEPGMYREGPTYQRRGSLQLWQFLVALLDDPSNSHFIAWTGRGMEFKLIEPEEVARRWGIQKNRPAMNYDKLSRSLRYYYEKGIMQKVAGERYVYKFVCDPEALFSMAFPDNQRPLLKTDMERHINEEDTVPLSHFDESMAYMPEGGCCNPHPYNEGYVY
# Sequence of CRX (O43186 whole entry): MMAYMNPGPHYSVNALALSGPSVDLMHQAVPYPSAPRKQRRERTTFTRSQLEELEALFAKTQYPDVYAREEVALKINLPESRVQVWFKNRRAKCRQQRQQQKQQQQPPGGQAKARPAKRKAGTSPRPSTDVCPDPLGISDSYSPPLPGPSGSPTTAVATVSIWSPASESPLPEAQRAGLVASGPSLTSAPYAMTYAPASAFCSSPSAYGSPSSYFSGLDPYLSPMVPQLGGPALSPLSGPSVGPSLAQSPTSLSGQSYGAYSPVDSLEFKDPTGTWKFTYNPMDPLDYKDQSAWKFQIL
# Sequence of ETV5 (P41161 whole entry): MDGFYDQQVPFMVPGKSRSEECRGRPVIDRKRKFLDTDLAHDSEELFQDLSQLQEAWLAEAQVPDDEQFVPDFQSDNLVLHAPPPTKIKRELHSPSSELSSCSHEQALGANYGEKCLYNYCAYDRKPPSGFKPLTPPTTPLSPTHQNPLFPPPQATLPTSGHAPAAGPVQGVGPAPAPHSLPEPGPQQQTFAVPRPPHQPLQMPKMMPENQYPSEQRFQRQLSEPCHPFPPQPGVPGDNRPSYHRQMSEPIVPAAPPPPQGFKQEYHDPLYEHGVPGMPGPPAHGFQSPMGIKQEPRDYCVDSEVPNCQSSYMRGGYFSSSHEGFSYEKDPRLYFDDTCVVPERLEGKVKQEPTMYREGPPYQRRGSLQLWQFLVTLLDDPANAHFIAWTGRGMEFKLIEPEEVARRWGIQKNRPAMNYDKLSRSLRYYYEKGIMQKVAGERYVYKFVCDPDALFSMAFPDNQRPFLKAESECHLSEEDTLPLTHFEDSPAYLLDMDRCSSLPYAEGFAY
# Sequence of ETV6 (P41212 whole entry): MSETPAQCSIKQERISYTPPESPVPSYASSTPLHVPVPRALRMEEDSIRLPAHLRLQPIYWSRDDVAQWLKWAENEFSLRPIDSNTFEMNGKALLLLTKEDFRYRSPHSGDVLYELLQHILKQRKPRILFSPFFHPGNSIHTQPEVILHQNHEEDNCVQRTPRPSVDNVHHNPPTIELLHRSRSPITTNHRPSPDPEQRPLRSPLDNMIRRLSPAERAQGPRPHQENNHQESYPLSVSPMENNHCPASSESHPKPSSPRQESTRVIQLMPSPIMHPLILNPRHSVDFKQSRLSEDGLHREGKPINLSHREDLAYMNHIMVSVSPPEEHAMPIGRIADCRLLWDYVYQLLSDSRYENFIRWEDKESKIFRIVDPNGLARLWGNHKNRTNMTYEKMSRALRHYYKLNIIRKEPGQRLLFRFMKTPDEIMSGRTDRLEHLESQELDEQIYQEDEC
# Sequence of ELF4 (Q99607 whole entry): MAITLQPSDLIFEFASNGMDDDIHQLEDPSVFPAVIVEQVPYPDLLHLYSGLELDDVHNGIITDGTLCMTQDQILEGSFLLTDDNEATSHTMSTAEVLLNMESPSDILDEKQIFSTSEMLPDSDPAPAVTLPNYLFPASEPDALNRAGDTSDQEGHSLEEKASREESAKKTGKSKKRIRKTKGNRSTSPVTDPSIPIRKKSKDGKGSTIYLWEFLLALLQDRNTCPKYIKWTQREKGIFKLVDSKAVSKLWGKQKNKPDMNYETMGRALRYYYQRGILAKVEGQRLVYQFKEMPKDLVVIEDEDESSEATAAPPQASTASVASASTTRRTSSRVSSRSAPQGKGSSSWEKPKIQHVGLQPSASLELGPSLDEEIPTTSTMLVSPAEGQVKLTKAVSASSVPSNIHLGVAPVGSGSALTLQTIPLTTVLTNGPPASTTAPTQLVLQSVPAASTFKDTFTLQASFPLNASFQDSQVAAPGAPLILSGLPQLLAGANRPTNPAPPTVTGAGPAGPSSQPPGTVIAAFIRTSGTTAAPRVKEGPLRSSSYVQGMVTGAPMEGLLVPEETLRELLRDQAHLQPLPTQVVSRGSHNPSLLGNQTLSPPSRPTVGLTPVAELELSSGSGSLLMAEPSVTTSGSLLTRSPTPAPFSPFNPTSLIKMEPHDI
sequence,measurement,setting,value
ATTTGT,binding signal,FEV,"1.34 fold enrichment (6-mer frequency, TF over GST control)"
same,binding signal,ETV5,"1.41 fold enrichment (6-mer frequency, TF over GST control)"
same,binding signal,HSF1,"1.33 fold enrichment (6-mer frequency, TF over GST control)"
same,binding signal,SPIC,"1.35 fold enrichment (6-mer frequency, TF over GST control)"
same,binding signal,ELF4,"1.32 fold enrichment (6-mer frequency, TF over GST control)"
same,binding signal,ELK4,"1.45 fold enrichment (6-mer frequency, TF over GST control)"
same,binding signal,ETV2,"1.44 fold enrichment (6-mer frequency, TF over GST control)"
same,binding signal,ELF3,"1.41 fold enrichment (6-mer frequency, TF over GST control)"
same,binding signal,CRX,"1.58 fold enrichment (6-mer frequency, TF over GST control)"
same,binding signal,ETV1,"1.23 fold enrichment (6-mer frequency, TF over GST control)"
same,binding signal,ERF,"1.34 fold enrichment (6-mer frequency, TF over GST control)"
same,binding signal,ETV3L,"1.35 fold enrichment (6-mer frequency, TF over GST control)"
same,binding signal,ETS2,"1.36 fold enrichment (6-mer frequency, TF over GST control)"
same,binding signal,SPDEF,"1.33 fold enrichment (6-mer frequency, TF over GST control)"
same,binding signal,ETV7,"1.34 fold enrichment (6-mer frequency, TF over GST control)"
same,binding signal,ELF5,"1.26 fold enrichment (6-mer frequency, TF over GST control)"
same,binding signal,ETV3,"1.4 fold enrichment (6-mer frequency, TF over GST control)"
same,binding signal,ETV6,"1.29 fold enrichment (6-mer frequency, TF over GST control)"
